Test results from the supplement of paper PMC8728848.
The full list was thinned out, with the strongest signals kept by preference.

Experiments:
Experiment in all cases: glycan array binding signal (z-score within array); higher = stronger binding
Conditions in all cases: glycan notation: IUPAC condensed, linker removed; mutation: D57L
[1] = target: GlcNAc(b1-2)[GlcNAc(b1-4)]Man(a1-3)[GlcNAc(b1-4)][GlcNAc(b1-2)[GlcNAc(b1-6)]Man(a1-6)]Man(b1-4)GlcNAc(b1-4)GlcNAc
Method in brief: (§1)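 The binding signal is a Z-score computed within each array. Data were drawn from 3228 arrays in the Consortium for Functional Glycomics database, restricted to those with a known protein sequence. Scores were averaged over arrays of the same protein sequence at different concentrations or buffers, and over linkers, and negative values can be taken as non-binding.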

[2] = target: GlcNAc(b1-3)Gal(b1-4)GlcNAc(b1-2)Man(a1-3)[GlcNAc(b1-3)Gal(b1-4)GlcNAc(b1-2)Man(a1-6)]Man(b1-4)GlcNAc(b1-4)GlcNAc
Method in brief: as §1

[3] = target: GlcNAc(b1-3)Gal(b1-4)GlcNAc(b1-3)Gal(b1-4)GlcNAc(b1-3)Gal(b1-4)GlcNAc(b1-3)Gal(b1-4)GlcNAc(b1-2)Man(a1-3)[GlcNAc(b1-3)Gal(b1-4)GlcNAc(b1-3)Gal(b1-4)GlcNAc(b1-3)Gal(b1-4)GlcNAc(b1-3)Gal(b1-4)GlcNAc(b1-2)Man(a1-6)]Man(b1-4)GlcNAc(b1-4)[Fuc(a1-6)]GlcNAc
Method in brief: as §1

[4] = target: GlcNAc(b1-3)Gal(b1-4)GlcNAc(b1-3)GalNAc
Method in brief: as §1

GlcNAc(b1-3)Man = target: GlcNAc(b1-3)Man
Method in brief: as §1

[5] = target: GlcNAc(b1-4)Gal(b1-4)GlcNAc
Method in brief: as §1

Kdn(a2-6)Gal(b1-4)GlcNAc = target: Kdn(a2-6)Gal(b1-4)GlcNAc
Method in brief: as §1

Man(a1-2)Man(a1-3)Man = target: Man(a1-2)Man(a1-3)Man
Method in brief: as §1

Man(a1-3)[Man(a1-6)]Man = target: Man(a1-3)[Man(a1-6)]Man
Method in brief: as §1

[6] = target: Man(a1-3)[Man(a1-6)]Man(a1-6)[Man(a1-3)]Man
Method in brief: as §1

[7] = target: Man(a1-3)[Man(a1-6)]Man(b1-4)GlcNAc(b1-4)GlcNAc
Method in brief: as §1

[8] = target: Neu5Ac(a2-3)Gal(b1-3)GalNAc(b1-4)[Neu5Ac(a2-3)]Gal(b1-4)Glc
Method in brief: as §1

[9] = target: Neu5Ac(a2-3)Gal(b1-3)GlcNAc(b1-2)Man
Method in brief: as §1

[10] = target: Neu5Ac(a2-3)Gal(b1-3)GlcNAc(b1-2)Man(a1-3)[GlcNAc(b1-4)][Neu5Ac(a2-3)Gal(b1-3)GlcNAc(b1-2)Man(a1-6)]Man(b1-4)GlcNAc(b1-4)GlcNAc
Method in brief: as §1

[11] = target: Neu5Ac(a2-3)Gal(b1-3)GlcNAc(b1-6)GalNAc
Method in brief: as §1

[12] = target: Neu5Ac(a2-3)Gal(b1-3)GlcNAc6S
Method in brief: as §1

[13] = target: Neu5Ac(a2-3)Gal(b1-4)GlcNAc(b1-2)Man
Method in brief: as §1

[14] = target: Neu5Ac(a2-3)Gal(b1-4)GlcNAc(b1-3)Gal(b1-4)GlcNAc
Method in brief: as §1

[15] = target: Neu5Ac(a2-3)Gal(b1-4)GlcNAc(b1-3)Gal(b1-4)GlcNAc(b1-2)Man(a1-3)[Neu5Ac(a2-3)Gal(b1-4)GlcNAc(b1-3)Gal(b1-4)GlcNAc(b1-2)Man(a1-6)]Man(b1-4)GlcNAc(b1-4)GlcNAc
Method in brief: as §1

[16] = target: Neu5Ac(a2-3)Gal(b1-4)GlcNAc(b1-3)Gal(b1-4)GlcNAc(b1-3)Gal(b1-4)GlcNAc(b1-2)Man(a1-3)[Neu5Ac(a2-3)Gal(b1-4)GlcNAc(b1-3)Gal(b1-4)GlcNAc(b1-3)Gal(b1-4)GlcNAc(b1-2)Man(a1-6)]GalNAc
Method in brief: as §1

[17] = target: Neu5Ac(a2-3)Gal(b1-4)GlcNAc(b1-6)[Gal(b1-3)]GalNAc
Method in brief: as §1

[18] = target: Neu5Ac(a2-3)Gal(b1-4)[Fuc(a1-3)]GlcNAc(b1-6)[Neu5Ac(a2-3)Gal(b1-3)]GalNAc
Method in brief: as §1

Neu5Ac(a2-3)GalNAc = target: Neu5Ac(a2-3)GalNAc
Method in brief: as §1

[19] = target: Neu5Ac(a2-6)Gal(b1-4)GlcNAc(b1-3)[Neu5Ac(a2-6)Gal(b1-4)GlcNAc(b1-6)]GalNAc
Method in brief: as §1

[20] = target: Neu5Ac(a2-6)Gal(b1-4)GlcNAc6S
Method in brief: as §1

[21] = target: Neu5Ac(a2-6)GalNAc(b1-4)GlcNAc
Method in brief: as §1

[22] = target: Neu5Ac(a2-8)Neu5Ac(a2-3)Gal(b1-3)GalNAc(b1-4)[Neu5Ac(a2-3)]Gal(b1-4)Glc
Method in brief: as §1

[23] = target: Neu5Ac9Ac(a2-3)Gal(b1-4)GlcNAc
Method in brief: as §1

[24] = target: Neu5Gc(a2-6)Gal(b1-4)GlcNAc
Method in brief: as §1

[25] = target: Neu5Gc(a2-8)Neu5Gc(a2-3)Gal(b1-4)GlcNAc(b1-3)Gal(b1-4)GlcNAc
Method in brief: as §1

B1: PNGase F (Flavobacterium meningosepticum) (protein)
chain: GIPAPADNTVNIKTFDKVKNAFGDGLSQSAEGTFTFPADVTAVKTIKMFIKNECPNKTCLEWDRYANVYVKNKTTGEWYEIGRFITPYWVGTEKLPRGLEIDVTDFKSLLSGNTELKIYTETWLAKGREYSVDFDIVYGTPDYKYSAVVPVVQYNKSSIDGVPYGKAHTLALKKNIQLPTNTEKAYLRTTISGWGHAKPYDAGSRGCAEWCFRTHTIAINNSNTFQHQLGALGCSANPINNQSPGNWTPDRAGWCPGMAVPTRIDVLNNSLIGSTFSYEYKFQNWTNNGTNGDAFYAISSFVIAKSNTPISAPVVTNLDPHHHHHH
glycan array binding signal (z-score) [1]: -0.146
glycan array binding signal (z-score) [2]: 0.239
glycan array binding signal (z-score) [3]: 0.677
glycan array binding signal (z-score) [4]: 0.274
glycan array binding signal (z-score) (GlcNAc(b1-3)Man): 2.62
glycan array binding signal (z-score) [5]: -0.997
glycan array binding signal (z-score) (Kdn(a2-6)Gal(b1-4)GlcNAc): 0.05
glycan array binding signal (z-score) (Man(a1-2)Man(a1-3)Man): -1.18
glycan array binding signal (z-score) (Man(a1-3)[Man(a1-6)]Man): 0.446
glycan array binding signal (z-score) [6]: 3.32
glycan array binding signal (z-score) [7]: 0.156
glycan array binding signal (z-score) [8]: 0.797
glycan array binding signal (z-score) [9]: -0.518
glycan array binding signal (z-score) [10]: 0.012
glycan array binding signal (z-score) [11]: 0.237
glycan array binding signal (z-score) [12]: 1.09
glycan array binding signal (z-score) [13]: 3.1
glycan array binding signal (z-score) [14]: -0.525
glycan array binding signal (z-score) [15]: 0.19
glycan array binding signal (z-score) [16]: 0.914
glycan array binding signal (z-score) [17]: 2.77
glycan array binding signal (z-score) [18]: 0.57
glycan array binding signal (z-score) (Neu5Ac(a2-3)GalNAc): 1.19
glycan array binding signal (z-score) [19]: -0.712
glycan array binding signal (z-score) [20]: 0.924
glycan array binding signal (z-score) [21]: -1
glycan array binding signal (z-score) [22]: -0.06
glycan array binding signal (z-score) [23]: -1.04
glycan array binding signal (z-score) [24]: 0.069
glycan array binding signal (z-score) [25]: -0.629
